Results with a measured potency or affinity are listed apart. Records with an inconclusive call do not appear. Calls of active or inactive are those of the source. Unless noted, no rule for the calls is given here.
Columns and labels:
[1] = inhibitors of PAX8-driven TPO luciferase reporter, dose response, RMG-I cells, cherry-pick (AID 687027;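 active = every replicate test run called active, with the signal dropping as expected and potency within twice the top valid dose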)
[2] = cytotoxicity in PAX8-dependent RMG-1 cells, dose response, cell-based, cherry-pick (AID 687029;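 active = signal drop whose fitted half-maximal concentration is at most twice the top valid dose, in every test run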;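 also: cells exposed to compound for 96 hours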)
[3] = inhibitors of CMV-promoter luciferase reporter, dose response, counter-screen for Pax8 inhibitor project, cell-based, HEK293, luminescence, dry powder (AID 743020;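 active = signal-lowering compounds whose fitted half-maximal concentration is at or below twice the top tested dose in every run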;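 also: HEK293 cells stably expressing the CMV luciferase reporter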)
[4] = non-specific cell cytotoxicity, dose response, cytotoxicity control for PAX8 inhibitor project, plate reader, dry powder samples (AID 743021)
[5] = cytotoxicity in IOSE-T80 ovarian epithelial cells, dose response, selectivity assay for PAX8 inhibitor project, cell-based, cherry-pick (AID 687032;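 active = fitted half-maximal concentration for viability loss no higher than twice the top valid dose, in every repeat run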;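 also: cells exposed to compound for 96 h before reading; 0% = neutral control wells and -100% = 2 µM mitoxantrone kill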)
[6] = IGROV1 ovarian cancer cell cytotoxicity, dose response, PAX8 inhibitor project, plate reader, dry powder samples (AID 743043);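 also: more negative means fewer viable cells or more cytotoxicity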
[7] = NIH:OVCAR-3 ovarian cancer cell cytotoxicity, dose response, PAX8 inhibitor project, plate reader, dry powder samples (AID 743044); settings: max activity: at 35 µM, stronger effect = lower value unless noted
[8] = IOSE-T80 ovarian epithelial cell cytotoxicity, dose response, cytotoxicity control for PAX8 inhibitor project, plate reader, dry powder samples (AID 743045);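 also: 0% = neutral control median and -100% = positive control median; more negative values mean more cell killing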
[9] = A2780 ovarian cancer cell cytotoxicity, dose response, cytotoxicity control, plate reader, dry powder samples (AID 743046);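 also: 0% = neutral control wells and -100% = cytotoxic reference compound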
[10] = cytotoxicity in OVCAR8 ovarian cancer cells, dose response, PAX8 project, cell-based, plate reader, dry powder samples (AID 743197)

O=C(O)C1C=CC(C(=O)O)c2ccccc21 (stereo not given)
inactive: outcome [1] | outcome [2] | outcome [3] | outcome [4]

Cn1ccnc1SCc1nc2c(cnn2-c2ccccc2)c(=O)[nH]1
inactive: outcome [1] | outcome [2] | outcome [4]

Nn1cnnc1N/N=C\c1ccc(-c2ccccc2[N+](=O)[O-])o1
inactive: outcome [1] | outcome [2] | outcome [3] | outcome [4]

Nc1ccc2c(c1)CC(=O)c1ccccc1S2
inactive: outcome [1] | outcome [2] | outcome [3] | outcome [4]

COC1OC(COCc2ccccc2)C2OC(C)(C)OC2C1O (stereo not given)
inactive: outcome [1] | outcome [2] | outcome [3] | outcome [4]

COc1ccc(NC(=O)C[C@H]2C(=O)N(c3ccc(OC)cc3)C[C@@H]2C)cc1
inactive: outcome [1] | outcome [2] | outcome [3] | outcome [4]

O=C(CCN1C(=O)/C(=C/c2ccccc2Cl)SC1=S)Nc1ccccc1C(=O)O
inactive: outcome [1] | outcome [2] | outcome [3] | outcome [4]

Oc1ccc(F)c2cccnc12
inactive: outcome [1] | outcome [5] | outcome [3] | outcome [4]

CN(C)CC#Cc1ccc([C@@H]2[C@H](CO)N3CCCCN(C(=O)Nc4ccc(F)cc4)C[C@@H]23)cc1
inactive: outcome [1] | outcome [2] | outcome [3] | outcome [4] | outcome [6] | max activity [7] 29.4% [at 0.26 µM, stronger effect = lower value] | outcome [8] | outcome [9] | outcome [10]

COc1ccc2c(c1)OC/C(=C/c1cccs1)C2=O
inactive: outcome [1] | outcome [2] | outcome [4]

O=C(Cn1cc(C(F)(F)F)ccc1=O)Nc1ccc2c(c1)OCO2
inactive: outcome [1] | outcome [2] | outcome [3] | outcome [4]

O=[N+]([O-])c1cc(-c2nnc(-c3ccccc3)o2)ccc1Oc1ccc(Cl)cc1
inactive: outcome [1] | outcome [2] | outcome [4]

Cc1ccc(-c2ccc([C@@H]3[C@H](CO)N4CCCCN(C(=O)Nc5cccc(F)c5)C[C@@H]34)cc2)cc1
inactive: outcome [1] | outcome [2] | outcome [3] | outcome [4] | outcome [8] | outcome [9]

CCN1CCN(c2nc(-c3cccs3)nc3ccccc23)CC1
inactive: outcome [1] | activity change, negative = inhibition [2] 16.7% [at 8 µM] | outcome [4]

Cc1ccc(-c2nc(C)sc2CC(=O)OCC(=O)Nc2cccc([N+](=O)[O-])c2)cc1
inactive: outcome [1] | outcome [2] | outcome [4]

CC(C)(C)OC(=O)[C@H](Cc1ccccc1)NC(=O)c1nc[nH]c1C(=O)N[C@@H](Cc1ccccc1)C(=O)OC(C)(C)C
inactive: activity change, negative = inhibition [1] -24.7% [at 8 µM] | outcome [2] | outcome [4]

C[C@@H]1CN([C@@H](C)CO)C(=O)CCCn2nncc2CO[C@H]1CN(C)S(=O)(=O)c1ccc(Cl)cc1
inactive: outcome [1] | outcome [2] | outcome [4]

O=C(NNC(=O)c1cccc2ccccc12)c1cccc(F)c1
inactive: outcome [1] | outcome [2] | outcome [3] | outcome [4]

COc1ccc(C(C)NC(=O)c2ccc(Br)cc2)cc1OC (stereo not given)
inactive: outcome [1] | outcome [2] | outcome [3] | outcome [4]

O=C(/C=C/c1ccc(Cl)cc1Cl)N1CCN(c2ccccc2[N+](=O)[O-])CC1
inactive: outcome [1] | outcome [2] | outcome [3] | outcome [4]

COc1ccc(C(=O)NC(=S)NNC(=O)COc2ccccc2)cc1
inactive: outcome [1] | outcome [2] | outcome [4]

CCCNC(=O)COC(=O)/C=C/c1ccco1
inactive: outcome [1] | outcome [2] | outcome [4]

Cc1nnc(N/N=C/c2cccc(C(F)(F)F)c2)n1N
inactive: outcome [1] | outcome [2] | outcome [4]

O=C(Cc1ccc(F)cc1)OCC(=O)N1CCN(S(=O)(=O)c2ccc(Cl)cc2)CC1
inactive: outcome [1] | outcome [2] | outcome [3] | outcome [4]

Cc1ccc2nc(-c3ccc(NC(=S)NC4CC(C)(C)NC(C)(C)C4)cc3)sc2c1
inactive: outcome [1] | outcome [2] | outcome [4]

C[C@H](CO)N1C[C@H](C)[C@@H](CN(C)C(=O)Nc2ccnc(N3CCOCC3)c2)OCc2cnnn2CCCC1=O
inactive: outcome [1] | outcome [2] | outcome [3] | outcome [4] | outcome [6] | max activity [7] 8.36% [at 0.26 µM, stronger effect = lower value] | outcome [8] | outcome [10]

Cc1cc(C)c2c(c1)/C(=N/NC(=O)c1cc(C)oc1C)CCC2
inactive: outcome [1] | outcome [2] | outcome [4]

Cc1ccc(NC(=O)c2c([N+](=O)[O-])c(C(C)(C)C)nn2C)c(C)c1
inactive: outcome [1] | outcome [2] | outcome [4]

O=C(NCc1ccc(F)cc1)C1(c2cccs2)CCOCC1
inactive: outcome [1] | outcome [2] | outcome [4]

Cc1cc([N+](=O)[O-])nn1CCCC(=O)Nc1sc2c(c1C(N)=O)CCC(C)C2 (stereo not given)
inactive: outcome [1] | outcome [2] | outcome [4]

COc1ccccc1CNC(=O)c1ccc2nc3[nH]c4ccccc4c3nc2c1
inactive: outcome [1] | outcome [5] | outcome [4]

O=C(CCl)N(c1ccccc1)C1CCCCC1
inactive: outcome [2]

CN(C)CCNC(=O)c1cc2c(s1)-c1ccc(Cl)cc1SC2
inactive: outcome [2]

CNC[C@H]1Oc2ccc(NC(=O)NC(C)C)cc2CC(=O)N([C@@H](C)CO)C[C@@H]1C
inactive: outcome [1] | outcome [5] | outcome [3] | outcome [4] | outcome [6] | max activity [7] 12.2% [at 2.1 µM, stronger effect = lower value] | outcome [8] | outcome [9] | outcome [10]

COc1ccc2nc(C)cc(N/N=C/c3cccc(OC)c3O)c2c1
inactive: outcome [2]

C[C@@H]1CN([C@@H](C)CO)C(=O)Cc2cc(NS(=O)(=O)c3ccc(Cl)cc3)ccc2O[C@H]1CN(C)Cc1ccc(C(F)(F)F)cc1
inactive: outcome [1] | outcome [5] | outcome [3] | outcome [4] | outcome [6] | max activity [7] 14.3% [at 0.26 µM, stronger effect = lower value] | outcome [8] | outcome [9] | outcome [10]

CC1CN(CC(O)COC(c2ccccc2)c2ccccc2)CC(C)O1 (stereo not given)
inactive: outcome [1] | outcome [3] | outcome [4]

Cc1ccc(Cl)cc1NC1=C/C(=N\S(=O)(=O)c2cccs2)c2ccccc2C1=O
inactive: outcome [2]

OCC1OC(n2cnc3c(NCc4ccccc4O)ncnc32)C(O)C1O (stereo not given)
inactive: outcome [2]

CCSc1cc(N2CCOCC2)nc(-c2ccc(Cl)cc2)n1
inactive: outcome [1] | outcome [3] | outcome [4]

COC(=O)C1=C(C)N(Cc2cccc(C(F)(F)F)c2)C(=NCc2ccc(OC)cc2)NC1c1cccc(F)c1 (stereo not given)
inactive: outcome [2]

C[C@@H]1CN([C@@H](C)CO)C(=O)Cc2cc(NS(=O)(=O)c3ccccc3)ccc2O[C@H]1CN(C)Cc1ccc(Cl)c(Cl)c1
inactive: outcome [2]

Cc1cc(Nc2ccc3c(c2)OCCO3)c2ccccc2n1
inactive: outcome [1] | outcome [4]

CCCNC(=O)COc1nc2ccccc2nc1N1CCOCC1
inactive: outcome [1] | outcome [3] | outcome [4]

CCOc1ccc(-n2c(=S)sc3c(=O)[nH]c(SCC(=O)NCC4CCCO4)nc32)cc1 (stereo not given)
inactive: outcome [1] | outcome [3] | outcome [4]

Cc1nnc(N/N=C/c2cc(C)n(-c3ccc(F)cc3)c2C)n1N
inactive: outcome [1] | outcome [3] | outcome [4]

N#Cc1nccnc1S(=O)(=O)c1cccs1
inactive: outcome [2]

CC(C)(C)OC(=O)NCCCC[C@H](NC(=O)c1[nH]cnc1C(=O)Nc1ccc(CNC(=O)OC(C)(C)C)cc1)C(=O)OC(C)(C)C
inactive: outcome [2]

COc1cc(OC)cc(C(=O)NCC(=O)OCC(=O)c2cc(C)n(Cc3ccco3)c2C)c1
inactive: outcome [1] | outcome [3] | outcome [4]

O=C(Nc1ccc([N+](=O)[O-])cc1)C(=O)Nc1cccc(C(=O)O)c1
inactive: outcome [2]

O=S(=O)(NCC1CCCO1)c1cnc(Cl)c(Br)c1 (stereo not given)
inactive: outcome [1] | outcome [3] | outcome [4]

Source: PubChem BioAssay
